# In PubChem BioAssay (NCATS):
# Results filed as inconclusive are left out. Active and inactive are the calls of the source. Unless noted, the call rests on the fitted dose curve; in most records, active means well fitted curve in the direction sought with a large enough effect; inconclusive means small, poorly fitted or top-dose-only effect, or another doubt; inactive means no such curve, though single readings can be large; an effect the other way counts as inactive or inconclusive.
# Legend:
# [1] = qHTS drug screen for cell cycle checkpoint inhibitors in PARPi-resistant BRCA-mutant ovarian cancer cell lines. (AID 1963452; calls by dose curve; further: potency means the concentration at half of the fitted maximal effect); conditions: PEO1/OlaR viability, CellTiter-Glo luminescence, 96 h; for Z-AUC: stronger effect = lower value
# How it was run: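 PEO1, PEO4 and PEO1/OlaR ovarian cancer cells, 600 per well, exposed 96 h at 37C to a dilution series. Viability read by CellTiter-Glo luminescence, normalized to DMSO and empty wells; activity summarized as Z-AUC.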
# [2] = KB-3-1 P-gp reporter qHTS against the NCATS DSHEA and TCM libraries (AID 1919975); conditions: KB-3-1 parental cells, CellTiter-Glo luminescence viability, 72 h; series mostly up to 26.1 µM; further: 0% is about no effect
# How it was run: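 Parental KB-3-1 human cervical adenocarcinoma cells (500 cells/well, DMEM + 10% FBS) were treated with substances for ~72 h at 37C; viability was read by CellTiter-Glo luminescence.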
# [3] = qHTS Counterscreen for compound interference against the NCATS DSHEA and TCM libraries (AID 1919978); conditions: firefly luciferase detection reagent interference, luminescence;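 further: compounds preincubated with 1 µM D-luciferin or buffer before detection reagent; % of control where 0% means no effect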
# From the text: PI: Anton Simeonov Ph.D. Assay Development and Screening Technology Laboratory (ADST) National Center for Advancing Translational Sciences (NCATS), Rockville, MD National Institute of Health (NIH), Bethesda, Maryland Dietary Supplements and Natural Products have minor oversight of their safety and efficacy. We assembled a collection of Dietary Supplements and Natural Products (DSNP) as well as Traditional Chinese Medicinal (TCM) Plant extracts, which were screened against an in vitro panel of assays, including a liver cytochrome p450 enzyme panel, CAR/PXR signaling pathways, and P-gp transporter assays, to assess their activity. This pipeline facilitated the interrogation of Natural Product-Drug Interaction (NaPDI) through prominent metabolizing pathways. In addition, we compared the activity profiles of the DSNP/TCM substances with those of an approved drug collection. Many of the approved drugs have well-annotated mechanisms of action (MOA) while the MOAs for most of the DSNP and TCM samples remain unknown. Based on the premise that compounds with similar activity profiles tend to share similar targets or MOA, we clustered the library activity profiles to identify overlap with the NCATS Pharmaceutical Collection to predict the MOAs of the DSNP/TCM substances. Overall, we highlight four significant bioactivity profiles (measured by p-values) as examples of this prediction. To assess broad cytotoxicity, we employed screening against a HepG2 cell line. In addition, transporter-mediated drug interactions are utilized in the characterization of DDIs using a P-glycoprotein (P-gp) assays. To profile potential P-gp activity, a differential cell viability was measured against two cell lines: a parental KB-3-1 human cervical adenocarcinoma cell line and the drug-resistant subline KB-8-5-11 that overexpresses P-gp. […] To this end, we profiled both collections for potential CAR and/or PXR activity, employing a previously published 1536-well qHTS assay. […] Reference: [1] Lee TD, et al. A High-Throughput Screen of a Library of Therapeutics Identifies Cytotoxic Substrates of P-glycoprotein. Mol Pharmacol. Nov 2019;96(5):629-640. doi:10.1124/mol.119.115964
# PROTOCOL TABLE (as described by Inglese J, Shamu CE and Guy RK. 2007) SEQUENCE No. (e.g., 1, 2, 3, etc.); […] (e.g., Cells, Incubation, Reagent, etc.); VALUE; DESCRIPTION. 1; Reagent; 4 uL; D-luciferin or buffer only, white solid-bottom Greiner plate. 2; Compounds and control; 16 nL; Kalypsis pintool (Wako USA). 3; Incubation; 15 min; room temperature. 4; Reagent; 4 uL; luciferin detection reagent. 5; Centrifuge; 1000 RPM; 15 sec. 6; Incubation; 30 min; room temperature. 7; Read; Luminescence; ViewLux plate reader. NOTES (numbers refer to Sequence numbers above) 1. […] Plates were then read for luminescence intensity on a ViewLux detector. […]
# [4] = Dual reporter qHTS for agonist of Pregnane X Receptor (hPXR) against the NCATS DSHEA and TCM libraries: Fluorescence readout (AID 1920058); conditions: PXR dual reporter cells; series mostly up to 40 µM; further: 0% is about no effect
# How it was run: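 Fluorescence read-out for cell viability: CellTiter-Fluor, 1 h at 37 °C, Ex/Em 405/540 nm. This followed ~24 h treatment of hPXR-Luc HepG2 cells with substances in agonist mode.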
# [5] = molecular target: Nuclear receptor subfamily 1 group I member 2 (Homo sapiens) (UniProt O75469); assay: Dual reporter qHTS for agonist of Pregnane X Receptor (hPXR) against the NCATS DSHEA and TCM libraries: Luminescence readout (AID 1920059); conditions: hPXR dual reporter cells, luciferase luminescence agonist; series mostly up to 40 µM; further: potency means the concentration at half of the fitted maximal effect
# Nuclear receptor subfamily 1 group I member 2 (Homo sapiens), sequence (O75469 whole entry, looked up): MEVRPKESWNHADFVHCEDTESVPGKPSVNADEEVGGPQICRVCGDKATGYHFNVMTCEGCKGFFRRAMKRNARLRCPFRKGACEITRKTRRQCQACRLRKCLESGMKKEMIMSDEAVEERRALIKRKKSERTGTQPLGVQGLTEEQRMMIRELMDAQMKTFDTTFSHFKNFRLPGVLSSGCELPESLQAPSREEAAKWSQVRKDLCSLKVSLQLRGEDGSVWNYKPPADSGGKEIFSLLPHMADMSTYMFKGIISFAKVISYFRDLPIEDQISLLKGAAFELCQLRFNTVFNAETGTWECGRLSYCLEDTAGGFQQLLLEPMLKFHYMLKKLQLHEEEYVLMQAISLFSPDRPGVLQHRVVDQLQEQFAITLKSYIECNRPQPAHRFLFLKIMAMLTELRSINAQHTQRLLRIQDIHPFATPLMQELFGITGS
# How it was run: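 hPXR-LucHepG2 cells in phenol red-free DMEM with 5% charcoal-stripped FBS, 2000 cells/well, attached 5 h, then exposed 24 h at 37C to compounds; rifampicin as positive agonist control (2.8 nM–92 uM). Luciferase luminescence read.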
# [6] = molecular target: Nuclear receptor subfamily 1 group I member 2 (Homo sapiens) (UniProt O75469); assay: Dual reporter qHTS for antagonist of Pregnane X Receptor (hPXR) against the NCATS DSHEA and TCM libraries: Luminescence Readout (AID 1920060); conditions: hPXR dual reporter cells, luciferase luminescence, antagonist mode; series mostly up to 40 µM;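 further: HepG2 cells carrying hPXR luciferase reporter stimulated with rifampicin at 2 µM; 0% is about no effect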
# How it was run: (§1)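 HepG2 hPXR-Luc, 2000 cells/well, charcoal-stripped FBS medium; 5 h attach; RIF 2 uM final; 24 h 37C/5% CO2; CellTiter-Fluor 1 h, fluor 405/540; ONE-Glo 30 min RT, lum.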
# [7] = Dual reporter qHTS for antagonist of Pregnane X Receptor (hPXR) against the NCATS DSHEA and TCM libraries: Fluorescence Readout (AID 1920061); conditions: PXR dual reporter cells, antagonist mode; series mostly up to 40 µM; further: 0% is about no effect
# How it was run: as §1
# [8] = qHTS for identification of novel therapeutic agents for treatment of microphthalmiaassociated transcription factor (MiT) renal cell carcinoma (RCC) (AID 1963991); conditions: CellTiter-Glo, 48 h, stronger effect = lower value;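 further: curves scaled with 100% = DMSO viability and 0% = empty wells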
# How it was run: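 UOK109/UOK124/UOK145 (TFE3 fusions, three partners); 500 cells/well; MIPE v4.0, 1912 cpds, 11 conc.; 48 h, 37 C; CellTiter-Glo, 15 min RT; lum. Norm.: DMSO 100%, empty 0%.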
# [9] = molecular target: Cytochrome P450 2C19 (Homo sapiens) (UniProt P33261); assay: qHTS for inhibitors of CYP2C19 against the NCATS DSHEA and TCM libraries (AID 1919974); conditions: CYP2C19 enzyme inhibition, luminescence qHTS;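 further: luminescence from luciferin released by CYP2C19 oxidation of a pro-luciferin substrate; potency means the concentration at half of the fitted maximal effect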
# Cytochrome P450 2C19 (Homo sapiens), sequence (P33261 whole entry, looked up): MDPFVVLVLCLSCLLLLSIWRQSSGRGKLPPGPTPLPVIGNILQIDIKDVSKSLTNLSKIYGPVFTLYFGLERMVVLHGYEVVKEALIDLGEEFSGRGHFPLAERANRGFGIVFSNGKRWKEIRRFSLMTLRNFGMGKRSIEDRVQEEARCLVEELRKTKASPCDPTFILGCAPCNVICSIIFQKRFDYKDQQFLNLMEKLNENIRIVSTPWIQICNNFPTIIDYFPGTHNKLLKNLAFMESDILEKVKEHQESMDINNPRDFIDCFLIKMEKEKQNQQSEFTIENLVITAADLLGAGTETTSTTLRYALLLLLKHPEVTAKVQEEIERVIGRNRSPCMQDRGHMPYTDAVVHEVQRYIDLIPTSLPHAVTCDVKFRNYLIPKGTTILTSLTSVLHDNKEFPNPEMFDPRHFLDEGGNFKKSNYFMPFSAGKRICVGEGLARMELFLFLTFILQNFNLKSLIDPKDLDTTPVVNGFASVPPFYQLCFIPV
# How it was run: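 Substances were tested against enzyme with a pro-luciferin substrate; minus-enzyme wells served as background. After NADPH-initiated oxidation (30-45 min, RT), light was generated with P450-Glo reagent.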
# [10] = measured here: PEO1 parental Z-AUC
# [11] = TFE3-RCC UOK109 viability, measured here: UOK109 Z-AUC
# [12] = TFE3-RCC viability, measured here: UOK124 Z-AUC
# [13] = TFE3-RCC viability, measured here: UOK145 Z-AUC
structure (smiles),measurement,setting,value
NC(CO)(CO)CCc1ccc(Sc2cccc(OCc3ccccc3)c2)cc1Cl,Z-AUC,[1],0.362 (inactive)
same,Z-AUC,[1]; [10],-0.197
same,Z-AUC,[1]; measured here: PEO4 Z-AUC,-0.274
CC(C)C(=O)Nc1ncc(-c2cc(C(F)F)nn2-c2c(Cl)cccc2Cl)s1,Z-AUC,[1],-0.482 (inactive)
same,Z-AUC,[1]; [10],0.209
same,Z-AUC,[1]; measured here: PEO4 Z-AUC,0.42
CCCCCCCCCCCC1=C(O)C(=O)C=C(O)C1=O,Z-AUC,[1],1.62 (inactive)
same,Z-AUC,[1]; [10],1.09
same,Z-AUC,[1]; measured here: PEO4 Z-AUC,1.19
O=C(O)CCC1CCC(c2cc(F)ccc2F)(S(=O)(=O)c2ccc(Cl)cc2)CC1 (stereo unspecified),Z-AUC,[1],1.02 (inactive)
same,Z-AUC,[1]; [10],0.969
same,Z-AUC,[1]; measured here: PEO4 Z-AUC,0.83
COc1ccc2cc(-c3nc(-c4ccc(S(C)=O)cc4)[nH]c3-c3ccncc3)ccc2c1 (stereo unspecified),Z-AUC,[1],-0.0857 (inactive)
same,Z-AUC,[1]; [10],-0.107
same,Z-AUC,[1]; measured here: PEO4 Z-AUC,-0.281
NC(=O)[C@@H](CCC(F)(F)F)N(Cc1ccc(-c2ncon2)cc1F)S(=O)(=O)c1ccc(Cl)cc1,Z-AUC,[1],0.459 (inactive)
same,Z-AUC,[1]; [10],0.342
same,Z-AUC,[1]; measured here: PEO4 Z-AUC,0.442
NC(=O)c1cnc(-c2ccc(C3(N)CCC3)cc2)c(-c2ccccc2)c1,Z-AUC,[1],0.0998 (inactive)
same,Z-AUC,[1]; [10],-0.472
same,Z-AUC,[1]; measured here: PEO4 Z-AUC,-0.533
CC(C)(Cc1ccc2ccccc2c1)NC[C@@H](O)COc1cccc(Cl)c1C#N,Z-AUC,[1],0.779 (inactive)
same,Z-AUC,[1]; [10],1.04
same,Z-AUC,[1]; measured here: PEO4 Z-AUC,0.976
CC(C)[C@H](CO)Nc1nc(Nc2ccc(C(=O)O)c(Cl)c2)c2ncn(C(C)C)c2n1,Z-AUC,[1],-0.776 (inactive)
same,Z-AUC,[1]; [10],0.263
same,Z-AUC,[1]; measured here: PEO4 Z-AUC,0.0501
O=c1c(-c2ccc(O)cc2)coc2cc(O[C@@H]3O[C@H](CO)[C@H](O)[C@H](O)[C@H]3O)ccc12,outcome,[2],inactive
same,max response,[3],1.56% (inactive)
same,outcome,[4],inactive
same,Potency,[5],inactive
same,outcome,[6],inactive
same,outcome,[7],inactive
same,z-score,[8]; [11],0.945
same,z-score,[8]; [12],2.11
same,z-score,[8]; [13],1.28
COc1cc(O)c2c(c1)C(=O)c1cc(C)cc(O)c1C2=O,outcome,[2],inactive
same,max response,[3],1.06% (inactive)
same,outcome,[4],inactive
same,Potency,[5],inactive
same,outcome,[6],inactive
same,outcome,[7],inactive
same,z-score,[8]; [11],1.36
same,z-score,[8]; [12],1.13
same,z-score,[8]; [13],1.08
CC(C)C[C@H](CC(=O)O)C(=O)N[C@@H](Cc1c[nH]c2ccccc12)C(=O)N[C@@H](C)c1ccccc1,Z-AUC,[1],1.58 (inactive)
same,Z-AUC,[1]; [10],1.54
same,Z-AUC,[1]; measured here: PEO4 Z-AUC,1.63
COc1ccc2cccc(CCNC(C)=O)c2c1,Z-AUC,[1],-0.374 (inactive)
same,Z-AUC,[1]; [10],-0.478
same,Z-AUC,[1]; measured here: PEO4 Z-AUC,-0.326
CC(=O)O[C@]1(C(C)=O)CC[C@H]2[C@@H]3C=C(Cl)C4=CC(=O)[C@@H]5C[C@@H]5[C@]4(C)[C@H]3CC[C@@]21C,Z-AUC,[1],0.151 (inactive)
same,Z-AUC,[1]; [10],0.0304
same,Z-AUC,[1]; measured here: PEO4 Z-AUC,0.0664
CO[C@H]1C(=O)[C@]2(C)[C@@H](OC)C[C@H]3OC[C@@]3(OC(C)=O)[C@H]2[C@H](OC(=O)c2ccccc2)[C@]2(O)C[C@H](OC(=O)[C@H](O)[C@@H](NC(=O)OC(C)(C)C)c3ccccc3)C(C)=C1C2(C)C,Potency,[1],0.0078 µM (active)
same,Z-AUC,[1]; [10],-2.35
same,Z-AUC,[1]; measured here: PEO4 Z-AUC,-2.45
Clc1ccc(COC(Cn2ccnc2)c2ccc(Cl)cc2Cl)cc1 (stereo unspecified),Z-AUC,[1],0.343 (inactive)
same,Z-AUC,[1]; [10],0.179
same,Z-AUC,[1]; measured here: PEO4 Z-AUC,0.161
O=C(NCc1ccncc1)C12C[C@H]3C[C@@H](C1)CC(c1ccc(Cl)cc1)(C3)C2,Z-AUC,[1],0.0323 (inactive)
same,Z-AUC,[1]; [10],0.866
same,Z-AUC,[1]; measured here: PEO4 Z-AUC,0.86
COc1cc(Nc2ncc(F)c(Nc3ccc4c(n3)NC(=O)C(C)(C)O4)n2)cc(OC)c1OC,Z-AUC,[1],0.179 (inactive)
same,Z-AUC,[1]; [10],0.902
same,Z-AUC,[1]; measured here: PEO4 Z-AUC,1.16
CN(C[C@@H]1COCCO1)S(=O)(=O)Nc1ccc2ccc3ncc(-c4cnn(C)c4)cc3c(=O)c2c1,Z-AUC,[1],-0.656 (inactive)
same,Z-AUC,[1]; [10],-0.332
same,Z-AUC,[1]; measured here: PEO4 Z-AUC,-0.0714
NC(=O)c1cccc(-c2cc(Nc3ccc(OC(F)(F)F)cc3)ncn2)c1,Z-AUC,[1],1.26 (inactive)
same,Z-AUC,[1]; [10],0.548
same,Z-AUC,[1]; measured here: PEO4 Z-AUC,0.648
COc1ccc(-c2coc3cc(O)ccc3c2=O)cc1,Potency,[9],14.1 µM (active)
same,outcome,[2],inactive
same,max response,[3],-1.37% (inactive)
same,outcome,[4],inactive
same,outcome,[6],inactive
same,outcome,[7],inactive
same,z-score,[8]; [11],0.416
same,z-score,[8]; [12],0.783
same,z-score,[8]; [13],0.452
CC(=O)Nc1ccc([C@H](C)C(=O)Nc2ncc(C(C)C)s2)cc1,Z-AUC,[1],-0.905 (inactive)
same,Z-AUC,[1]; [10],-1.74
same,Z-AUC,[1]; measured here: PEO4 Z-AUC,-1.22
COc1ccc(-c2nc(N3CCOCC3)c3sc(CN(C)c4ncc(C(=O)NO)cn4)cc3n2)cn1,Potency,[1],0.0616 µM (active)
same,Z-AUC,[1]; [10],-1.63
same,Z-AUC,[1]; measured here: PEO4 Z-AUC,-1.69
CC(C(=O)O)c1ccc(-c2ccccc2)c(F)c1 (stereo unspecified),Z-AUC,[1],0.668 (inactive)
same,Z-AUC,[1]; [10],0.939
same,Z-AUC,[1]; measured here: PEO4 Z-AUC,1.4
O=C1c2ccccc2-[n+]2ccc3c([nH]c4ccccc43)c21,Z-AUC,[1],-1.18 (inactive)
same,Z-AUC,[1]; [10],-1.75
same,Z-AUC,[1]; measured here: PEO4 Z-AUC,-2.31
CNC(=O)c1ccc2cc(C3(O)CCn4cncc43)ccc2c1 (stereo unspecified),Z-AUC,[1],-0.914 (inactive)
same,Z-AUC,[1]; [10],-0.347
same,Z-AUC,[1]; measured here: PEO4 Z-AUC,-0.305
O=c1cc(-c2ccc(O)cc2)oc2cc(O)cc(O)c12,Potency,[9],6.31 µM (active)
same,outcome,[2],inactive
same,max response,[3],-0.0344% (inactive)
same,outcome,[4],inactive
same,Potency,[5],31.6 µM (active)
same,outcome,[6],inactive
same,outcome,[7],inactive
same,Z-AUC,[1],0.475 (inactive)
same,Z-AUC,[1]; [10],0.649
same,Z-AUC,[1]; measured here: PEO4 Z-AUC,0.805
